CHRM1 agonist: agonists of human M1 muscarinic receptor; P11229; CHO-K1 hM1, Fluo-8 calcium fluorescence, agonist mode; 0% DMSO, 100% acetylcholine EC100; activation, % at 3 µM; 360,000 tested, 0.33% active;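 active = activation above the run's mean compound activation plus 3 SD, cut at about 16% in these data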;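 also: peak over basal fluorescence ratio within a 140 s kinetic read after compound addition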
Target sequence (P11229 whole entry, looked up): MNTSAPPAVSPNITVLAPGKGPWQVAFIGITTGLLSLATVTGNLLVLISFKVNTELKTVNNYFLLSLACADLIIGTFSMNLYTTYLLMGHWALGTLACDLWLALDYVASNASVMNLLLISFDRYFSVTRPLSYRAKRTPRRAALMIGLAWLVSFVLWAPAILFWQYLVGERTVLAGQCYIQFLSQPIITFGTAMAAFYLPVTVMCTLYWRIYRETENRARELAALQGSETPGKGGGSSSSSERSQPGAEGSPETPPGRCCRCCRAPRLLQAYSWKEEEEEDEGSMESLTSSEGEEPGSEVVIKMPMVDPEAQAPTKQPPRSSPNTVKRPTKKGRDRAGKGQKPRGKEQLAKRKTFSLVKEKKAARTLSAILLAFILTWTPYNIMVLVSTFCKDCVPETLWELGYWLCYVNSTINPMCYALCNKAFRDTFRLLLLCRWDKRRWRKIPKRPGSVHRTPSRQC
CHO-K1 Ca antag: nonselective inhibitor or artifact in parental CHO-K1 cells; ATP-induced calcium, Fluo-8 fluorescence; inhibition, % at 3 µM; 360,000 tested, 0.6% active; AID 602250;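 active = inhibition above a per-plate cutoff, the plate's mean sample inhibition plus 3 SD, cut at about 24% in these data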;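 also: 0% = DMSO plus EC80 ATP and 100% = DMSO alone without ATP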
CHO-K1 Ca PAM: counter-screen for M1 PAMs: effect in parental CHO-K1 cells. ATP EC20, Fluo-8 calcium fluorescence; 0% at ATP EC20, 100% at ATP max. activation, % at 3 µM. 360,000 tested, 0.02% active. AID 602247;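 active = activation above the run cutoff, the mean activation of all test compounds plus 3 SD, cut at about 40% in these data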;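 also: peak over basal fluorescence ratio in a 140 s read after ATP addition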
M1 PAM: human CHRM1 positive allosteric modulation; CHO-K1 hM1, Fluo-8 calcium fluorescence, ACh EC20; 0% = ACh EC20, 100% = maximal ACh; 360,000 tested, 0.088% active; P11229; activation, % at 3 µM; in the data active = activation above about 19%, passing the limit was not always enough
CHO-K1 Ca ag: counter-screen for M1 agonists: effect in parental CHO-K1 cells; Fluo-8 calcium fluorescence; scaled to maximal ATP response, vehicle zero; activation, % at 3 µM; 360,000 tested, 0.48% active; AID 602248; in the data active = activation above about 15%;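 also: untransfected CHO-K1 host cells lacking M1 receptor as counterscreen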
M1 antag: human CHRM1 antagonism; CHO-K1 hM1, Fluo-8 calcium fluorescence, ACh EC80 antagonist; 360,000 tested, 1.3% active; inhibition, % at 3 µM; AID 588852;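 active = percent inhibition above its own plate's cutoff, namely the mean of that plate's compound wells plus 3 SD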;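 also: peak over basal fluorescence ratio during 140 s after agonist addition; 0% = ACh EC80 plus DMSO and 100% = DMSO alone without agonist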
* = called active by the depositor. Compounds with a hit are over-represented: about 2.3% of the library has one in this group of screens.

COc1ccc(CCNc2cc(C)nc3c(-c4ccccc4)cnn23)cc1OC was read as CHRM1 agonist -7, CHO-K1 Ca antag 0, CHO-K1 Ca PAM 3, M1 PAM 0, CHO-K1 Ca ag 0 and M1 antag 1.
For Cc1ccc(/C=N/NC(=O)c2nnn(-c3nonc3N)c2C(C)C)o1 the results were CHRM1 agonist 5, CHO-K1 Ca antag 28*, CHO-K1 Ca PAM -26, M1 PAM -7, CHO-K1 Ca ag 2 and M1 antag 24.
CC(C)[C@H](NC(=O)c1cccc(S(=O)(=O)N2CCOCC2)c1)C(=O)OCC(=O)Nc1cccc(Br)c1 was read as CHRM1 agonist 19*, CHO-K1 Ca antag -18, CHO-K1 Ca PAM 12, M1 PAM -8, CHO-K1 Ca ag 10 and M1 antag 18.
For CC1=C(C)/C(=N\OS(=O)(=O)c2ccccc2)C=CC1=O the results were CHRM1 agonist 8, CHO-K1 Ca antag 37*, CHO-K1 Ca PAM -3, M1 PAM -9, CHO-K1 Ca ag 9 and M1 antag 21*.
For CCC(C)(C)C1CCc2nc3ccccc3c(C(=O)OC(C)C(=O)Nc3c(C)n(C)n(-c4ccccc4)c3=O)c2C1 (stereo unspecified) the results were CHRM1 agonist -11, CHO-K1 Ca antag -4, CHO-K1 Ca PAM 17, M1 PAM -13, CHO-K1 Ca ag 4 and M1 antag 14.
Screening Cc1ccc(-c2nn(-c3ccccc3)cc2C=C2SC(=S)N(CCS(=O)(=O)O)C2=O)cc1 returned CHRM1 agonist 0, CHO-K1 Ca antag -4, CHO-K1 Ca PAM 11, M1 PAM 28*, CHO-K1 Ca ag 0 and M1 antag -20.
Screening CCOC(=O)CN1C(=O)N[C@@H](CCc2ccccc2)[C@@H](C(=O)OC)[C@H]1C returned CHRM1 agonist 3, CHO-K1 Ca antag -1, CHO-K1 Ca PAM -11, M1 PAM 15, CHO-K1 Ca ag 0 and M1 antag 7.
`CN(CC(=O)NCc1ccc(F)cc1)CC(=O)Nc1ccc(Cl)c(C(F)(F)F)c1` gave CHRM1 agonist 16*, CHO-K1 Ca antag 9, CHO-K1 Ca PAM -11, M1 PAM -2, CHO-K1 Ca ag 13 and M1 antag 29.
COc1cccc(-c2cnc3c(NC(C)=O)cc(-c4ccsc4)cn23)c1 was read as CHRM1 agonist 0, CHO-K1 Ca antag 9, CHO-K1 Ca PAM 4, M1 PAM -9, CHO-K1 Ca ag 7 and M1 antag 17.
Cc1ccc(Nc2nc(N)nc(CN3CCN(C(=O)c4ccco4)CC3)n2)cc1Cl was read as CHRM1 agonist 0, CHO-K1 Ca antag 1, CHO-K1 Ca PAM 10, M1 PAM 7, CHO-K1 Ca ag 1 and M1 antag -9.
COCOc1cccc(CN2CCC(C)(Oc3ccc(C(C)=O)cc3)C2)c1 (stereo unspecified) was read as CHRM1 agonist -9, CHO-K1 Ca antag 13, CHO-K1 Ca PAM 1, M1 PAM -10, CHO-K1 Ca ag -1 and M1 antag 29*.
`COc1ccc(-c2nc3c4ccccc4ccn3c2Cc2ccc(C)cc2)cc1OC` gave CHRM1 agonist -6, CHO-K1 Ca antag -6, CHO-K1 Ca PAM -9, M1 PAM -3, CHO-K1 Ca ag 0 and M1 antag -19.
CNCCC1Sc2ccccc2Oc2ccccc21 (stereo unspecified) was read as CHRM1 agonist -14, CHO-K1 Ca antag -17, CHO-K1 Ca PAM 32, M1 PAM -7, CHO-K1 Ca ag 1 and M1 antag -7.
Screening O=C(N/N=C/C=C/c1ccccc1[N+](=O)[O-])c1ccncc1 returned CHRM1 agonist -2, CHO-K1 Ca antag -3, CHO-K1 Ca PAM 1, M1 PAM 7, CHO-K1 Ca ag 0 and M1 antag -19.
Screening CCCCCC(=O)NC(=S)Nc1ccc(N2CCCCC2)c(Cl)c1 returned CHRM1 agonist 0, CHO-K1 Ca antag 9, CHO-K1 Ca PAM -7, M1 PAM 8, CHO-K1 Ca ag 0 and M1 antag -12.
`O=C1N/C(=C/c2ccc(N3CCOCC3)o2)C(=O)N1c1cccc(Cl)c1` gave CHRM1 agonist -3, CHO-K1 Ca antag 29*, CHO-K1 Ca PAM -10, M1 PAM -9, CHO-K1 Ca ag 0 and M1 antag 14.
Screening CCOc1ccc(-n2nc3c(=O)n(CCN4CCCCC4)nc(C)c3c2C)cc1 returned CHRM1 agonist -11, CHO-K1 Ca antag 13, CHO-K1 Ca PAM -12, M1 PAM -25, CHO-K1 Ca ag -1 and M1 antag 31*.
O=C(c1ccc(Cl)cc1)N1CCN(CCc2ccccn2)CC1 was read as CHRM1 agonist -9, CHO-K1 Ca antag -12, CHO-K1 Ca PAM 5, M1 PAM 7, CHO-K1 Ca ag 1 and M1 antag -14.
Screening COCCC1CCCCN1C(=O)c1cc(COc2ccc(-n3cncn3)cc2)on1 (stereo unspecified) returned CHRM1 agonist 6, CHO-K1 Ca antag 25*, CHO-K1 Ca PAM -17, M1 PAM -4, CHO-K1 Ca ag 15 and M1 antag 31*.
`Cc1cccn2c(=O)nc(SCC(=O)N3CCC(Cc4ccccc4)CC3)nc12` gave CHRM1 agonist 20*, CHO-K1 Ca antag 2, CHO-K1 Ca PAM -12, M1 PAM -3, CHO-K1 Ca ag 3 and M1 antag 14.
`Cc1cccnc1C(NC(=O)C1CCN(Cc2ccc(Oc3ccccc3)cc2)CC1)c1ccccc1` (stereo unspecified) gave CHRM1 agonist -9, CHO-K1 Ca antag 0, CHO-K1 Ca PAM 1, M1 PAM -20, CHO-K1 Ca ag 0 and M1 antag 27*.
Screening O=C1Nc2c(Cl)cc(Cl)cc2C1=O returned CHRM1 agonist 16*, CHO-K1 Ca antag -7, CHO-K1 Ca PAM 8, M1 PAM 3, CHO-K1 Ca ag 1 and M1 antag -14.
For O=C(CSc1ccc2nnc(-c3cccnc3)n2n1)NCc1ccc2c(c1)OCO2 the results were CHRM1 agonist -10, CHO-K1 Ca antag -4, CHO-K1 Ca PAM 12, M1 PAM -27, CHO-K1 Ca ag 0 and M1 antag 64*.
`Cc1ccccc1NC(=O)c1sc2nc[nH]c(=O)c2c1C` gave CHRM1 agonist -3, CHO-K1 Ca antag 24*, CHO-K1 Ca PAM -14, M1 PAM 11, CHO-K1 Ca ag 0 and M1 antag 3.
Screening N#C/C(=C/c1ccc(-c2ccc(S(N)(=O)=O)cc2)o1)c1nc2ccccc2s1 returned CHRM1 agonist 54*, CHO-K1 Ca antag 41*, CHO-K1 Ca PAM -6, M1 PAM -22, CHO-K1 Ca ag 30* and M1 antag 60*.
Screening COc1ccccc1Nc1c2c(nc3ccccc13)CCC2 returned CHRM1 agonist -8, CHO-K1 Ca antag -35, CHO-K1 Ca PAM 16, M1 PAM -3, CHO-K1 Ca ag 4 and M1 antag 5.

High-throughput results deposited in PubChem BioAssay by The Scripps Research Institute Molecular Screening Center.
